Test results reported in the supplement of paper PMC10849652.
The full data set covers some 7,900 targets. This sample favours those with a hit. About 0.6% of all pairs of compound and target were hits. Unmarked numbers belong to inactive results.

Tests used:
Assay in all cases: log2 fold change, soluble protein after heating vs DMSO (PISA); higher = thermal stabilisation; K562 cells, 10 uM, 30 min; active = over 0.2 and 3.5 SD of the protein, either way, in both replicates (recomputed)
[1] = compound: CS(=O)(=O)c1ccc(-c2cnc(N)c(C(=O)Nc3ccccc3)n2)cc1
Summary of the method: (§1)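 K562 cells at 2×10^6 cells/mL were given 10 μM compound for 30 min. Aliquots then went through 3 min of heating across 48°C-58°C, were pooled, and were extracted in PBS with 0.5% NP-40 at 4°C, and the supernatant after 21,000xg for 90 min was quantified by TMTpro 16plex LC-MS/MS with channel sums equalised. Thermal stability relative to control samples, from duplicates, is given as log2 fold change.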

crizotinib = compound: C[C@@H](Oc1cc(-c2cnn(C3CCNCC3)c2)cnc1N)c1c(Cl)ccc(F)c1Cl [crizotinib]
Summary of the method: as §1

[2] = compound: C[C@@H]1COCCN1C2=NC(=NC(=C2)C3(CC3)S(=O)(=O)C)C4=C5C=CNC5=CC=C4
Summary of the method: as §1

[3] = compound: C[C@H](C1=CC=C(C=C1)C(=O)NC2=C3C=CNC3=NC=C2)N
Summary of the method: as §1

duvelisib = compound: C[C@H](Nc1ncnc2nc[nH]c12)c1cc2cccc(Cl)c2c(=O)n1-c1ccccc1 [duvelisib]
Summary of the method: as §1

tozasertib = compound: Cc1cc(Nc2cc(N3CCN(C)CC3)nc(Sc3ccc(NC(=O)C4CC4)cc3)n2)n[nH]1 [tozasertib]
Summary of the method: as §1

[4] = compound: Cc1cc(SCc2sc(-c3ccc(C(F)(F)F)cc3)nc2C)ccc1OCC(=O)O
Summary of the method: as §1

doramapimod = compound: Cc1ccc(-n2nc(C(C)(C)C)cc2NC(=O)Nc2ccc(OCCN3CCOCC3)c3ccccc23)cc1 [doramapimod]
Summary of the method: as §1

ispinesib = compound: Cc1ccc(C(=O)N(CCCN)[C@@H](c2nc3cc(Cl)ccc3c(=O)n2Cc2ccccc2)C(C)C)cc1 [ispinesib]
Summary of the method: as §1

gandotinib = compound: Cc1cc(Nc2cc(CN3CCOCC3)c3nc(C)c(Cc4ccc(Cl)cc4F)n3n2)n[nH]1 [gandotinib]
Summary of the method: as §1

Chain of UniProt Q9NRH2 (Q9NRH2 whole entry, looked up): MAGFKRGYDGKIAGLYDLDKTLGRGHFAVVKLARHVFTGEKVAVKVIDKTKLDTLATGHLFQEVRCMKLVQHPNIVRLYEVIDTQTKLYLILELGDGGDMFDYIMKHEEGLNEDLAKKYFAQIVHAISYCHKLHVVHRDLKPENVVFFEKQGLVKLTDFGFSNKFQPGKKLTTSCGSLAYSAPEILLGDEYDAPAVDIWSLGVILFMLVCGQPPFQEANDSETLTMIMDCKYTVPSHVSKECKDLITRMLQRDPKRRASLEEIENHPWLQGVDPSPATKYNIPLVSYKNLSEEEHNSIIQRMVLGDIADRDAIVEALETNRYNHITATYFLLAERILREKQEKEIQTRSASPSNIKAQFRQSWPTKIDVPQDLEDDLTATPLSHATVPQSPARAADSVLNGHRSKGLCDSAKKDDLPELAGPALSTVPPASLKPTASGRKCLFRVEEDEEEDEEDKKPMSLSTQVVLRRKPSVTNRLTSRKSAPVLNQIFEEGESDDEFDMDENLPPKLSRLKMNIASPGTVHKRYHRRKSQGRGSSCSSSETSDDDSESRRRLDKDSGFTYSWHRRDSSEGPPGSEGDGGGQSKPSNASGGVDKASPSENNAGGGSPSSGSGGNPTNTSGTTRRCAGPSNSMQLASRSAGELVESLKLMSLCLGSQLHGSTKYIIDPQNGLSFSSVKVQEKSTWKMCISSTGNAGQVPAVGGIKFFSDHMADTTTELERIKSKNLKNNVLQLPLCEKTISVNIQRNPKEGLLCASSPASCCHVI
Chain of UniProt O76062 (O76062 whole entry, looked up): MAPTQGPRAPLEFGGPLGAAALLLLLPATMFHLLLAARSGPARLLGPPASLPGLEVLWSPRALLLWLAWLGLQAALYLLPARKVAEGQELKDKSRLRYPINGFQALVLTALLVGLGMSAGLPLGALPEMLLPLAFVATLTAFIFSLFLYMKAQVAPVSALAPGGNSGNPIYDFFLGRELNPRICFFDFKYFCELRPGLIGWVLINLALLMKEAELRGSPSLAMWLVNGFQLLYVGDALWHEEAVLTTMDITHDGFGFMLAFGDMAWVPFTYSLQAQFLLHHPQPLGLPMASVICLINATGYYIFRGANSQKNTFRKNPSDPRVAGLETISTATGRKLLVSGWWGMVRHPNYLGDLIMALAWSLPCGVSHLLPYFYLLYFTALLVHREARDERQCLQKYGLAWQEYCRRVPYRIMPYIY
Chain of UniProt O75663 (O75663 whole entry, looked up): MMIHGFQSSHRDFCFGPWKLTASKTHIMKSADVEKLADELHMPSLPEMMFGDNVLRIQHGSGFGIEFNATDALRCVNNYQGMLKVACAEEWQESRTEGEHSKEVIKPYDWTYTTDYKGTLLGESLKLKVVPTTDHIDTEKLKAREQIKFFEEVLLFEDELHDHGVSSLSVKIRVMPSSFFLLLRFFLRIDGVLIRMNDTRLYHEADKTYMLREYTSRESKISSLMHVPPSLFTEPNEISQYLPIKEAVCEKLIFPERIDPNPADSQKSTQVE
Chain of UniProt Q13428 (Q13428 whole entry, looked up): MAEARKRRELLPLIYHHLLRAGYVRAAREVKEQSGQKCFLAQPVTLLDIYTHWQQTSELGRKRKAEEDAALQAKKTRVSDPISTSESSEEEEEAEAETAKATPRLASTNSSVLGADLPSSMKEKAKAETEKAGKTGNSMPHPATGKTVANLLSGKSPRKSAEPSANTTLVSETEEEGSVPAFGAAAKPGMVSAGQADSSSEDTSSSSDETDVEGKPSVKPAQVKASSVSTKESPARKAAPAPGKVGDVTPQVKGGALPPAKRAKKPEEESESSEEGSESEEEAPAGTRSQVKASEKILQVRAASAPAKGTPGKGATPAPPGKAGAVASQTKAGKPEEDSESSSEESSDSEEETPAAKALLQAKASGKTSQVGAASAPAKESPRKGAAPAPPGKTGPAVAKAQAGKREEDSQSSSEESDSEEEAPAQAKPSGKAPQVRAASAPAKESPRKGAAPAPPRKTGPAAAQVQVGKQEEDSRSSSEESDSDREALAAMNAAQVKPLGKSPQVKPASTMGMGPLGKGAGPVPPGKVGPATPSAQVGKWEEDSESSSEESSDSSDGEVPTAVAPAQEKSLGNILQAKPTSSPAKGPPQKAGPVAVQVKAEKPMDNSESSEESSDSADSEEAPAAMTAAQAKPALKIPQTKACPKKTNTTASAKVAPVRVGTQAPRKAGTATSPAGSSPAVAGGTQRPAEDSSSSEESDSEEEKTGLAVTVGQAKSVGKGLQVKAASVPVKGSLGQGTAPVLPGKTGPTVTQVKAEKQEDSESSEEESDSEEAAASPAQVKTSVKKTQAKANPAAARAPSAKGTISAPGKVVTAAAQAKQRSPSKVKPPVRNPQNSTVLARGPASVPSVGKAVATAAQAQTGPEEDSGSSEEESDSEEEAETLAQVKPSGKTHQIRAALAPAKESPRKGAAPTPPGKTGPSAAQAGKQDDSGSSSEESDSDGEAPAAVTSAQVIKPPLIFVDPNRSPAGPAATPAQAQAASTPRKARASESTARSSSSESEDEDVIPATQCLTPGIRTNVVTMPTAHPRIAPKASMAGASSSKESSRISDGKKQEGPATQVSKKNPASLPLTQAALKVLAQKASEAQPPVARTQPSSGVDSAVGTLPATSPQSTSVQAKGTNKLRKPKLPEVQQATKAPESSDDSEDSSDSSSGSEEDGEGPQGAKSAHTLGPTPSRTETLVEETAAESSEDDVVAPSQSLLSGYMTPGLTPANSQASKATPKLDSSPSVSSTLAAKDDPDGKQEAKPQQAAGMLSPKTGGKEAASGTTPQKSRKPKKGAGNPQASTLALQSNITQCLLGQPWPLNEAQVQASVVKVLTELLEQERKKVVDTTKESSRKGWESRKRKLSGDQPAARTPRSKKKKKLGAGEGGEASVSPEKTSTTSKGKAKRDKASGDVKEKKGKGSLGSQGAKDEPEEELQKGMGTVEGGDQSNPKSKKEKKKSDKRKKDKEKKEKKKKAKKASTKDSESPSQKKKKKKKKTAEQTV
Chain of UniProt Q8N357 (Q8N357 whole entry, looked up): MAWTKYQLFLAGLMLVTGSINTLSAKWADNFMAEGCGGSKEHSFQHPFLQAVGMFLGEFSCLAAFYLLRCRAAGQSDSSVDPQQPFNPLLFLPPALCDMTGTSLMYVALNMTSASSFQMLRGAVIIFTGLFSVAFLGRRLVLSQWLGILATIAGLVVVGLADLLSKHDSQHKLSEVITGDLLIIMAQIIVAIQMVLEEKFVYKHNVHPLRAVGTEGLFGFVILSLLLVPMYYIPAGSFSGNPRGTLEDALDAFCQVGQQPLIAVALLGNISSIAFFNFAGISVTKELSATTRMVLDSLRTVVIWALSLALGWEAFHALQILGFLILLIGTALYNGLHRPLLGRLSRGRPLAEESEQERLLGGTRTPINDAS
Chain of UniProt Q9NVC3 (Q9NVC3 whole entry, looked up): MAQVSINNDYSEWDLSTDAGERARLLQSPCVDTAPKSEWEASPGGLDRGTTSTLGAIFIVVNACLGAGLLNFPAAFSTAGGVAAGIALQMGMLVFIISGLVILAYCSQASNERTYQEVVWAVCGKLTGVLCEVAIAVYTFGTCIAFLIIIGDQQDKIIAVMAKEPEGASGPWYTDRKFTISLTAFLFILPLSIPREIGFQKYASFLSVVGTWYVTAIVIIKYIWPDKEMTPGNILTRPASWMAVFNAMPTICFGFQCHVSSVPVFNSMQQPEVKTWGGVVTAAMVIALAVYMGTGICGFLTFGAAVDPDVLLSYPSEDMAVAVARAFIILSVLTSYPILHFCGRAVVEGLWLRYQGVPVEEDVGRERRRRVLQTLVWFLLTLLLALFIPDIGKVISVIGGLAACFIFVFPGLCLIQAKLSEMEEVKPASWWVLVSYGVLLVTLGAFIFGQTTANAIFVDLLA
Chain of UniProt Q9BWG4 (Q9BWG4 whole entry, looked up): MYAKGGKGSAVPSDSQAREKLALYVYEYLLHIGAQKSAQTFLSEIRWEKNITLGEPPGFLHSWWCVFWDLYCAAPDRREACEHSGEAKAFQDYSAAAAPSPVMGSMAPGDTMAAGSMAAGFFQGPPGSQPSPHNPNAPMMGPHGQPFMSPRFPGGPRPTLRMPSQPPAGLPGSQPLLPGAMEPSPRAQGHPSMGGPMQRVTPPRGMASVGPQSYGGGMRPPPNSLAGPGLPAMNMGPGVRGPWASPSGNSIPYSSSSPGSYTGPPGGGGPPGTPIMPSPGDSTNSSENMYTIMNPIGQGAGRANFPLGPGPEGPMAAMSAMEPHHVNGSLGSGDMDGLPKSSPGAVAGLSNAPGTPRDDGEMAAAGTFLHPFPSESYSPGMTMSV
Chain of UniProt Q969X1 (Q969X1 whole entry, looked up): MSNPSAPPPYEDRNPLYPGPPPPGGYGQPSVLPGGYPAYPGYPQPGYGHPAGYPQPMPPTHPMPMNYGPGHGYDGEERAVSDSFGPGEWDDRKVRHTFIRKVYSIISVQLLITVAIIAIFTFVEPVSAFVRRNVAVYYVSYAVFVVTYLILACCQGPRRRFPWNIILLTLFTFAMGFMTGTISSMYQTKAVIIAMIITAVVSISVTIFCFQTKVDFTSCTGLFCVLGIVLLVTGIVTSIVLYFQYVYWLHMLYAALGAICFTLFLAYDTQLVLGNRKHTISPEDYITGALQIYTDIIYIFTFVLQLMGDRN
Chain of UniProt Q9NRS6 (Q9NRS6 whole entry, looked up): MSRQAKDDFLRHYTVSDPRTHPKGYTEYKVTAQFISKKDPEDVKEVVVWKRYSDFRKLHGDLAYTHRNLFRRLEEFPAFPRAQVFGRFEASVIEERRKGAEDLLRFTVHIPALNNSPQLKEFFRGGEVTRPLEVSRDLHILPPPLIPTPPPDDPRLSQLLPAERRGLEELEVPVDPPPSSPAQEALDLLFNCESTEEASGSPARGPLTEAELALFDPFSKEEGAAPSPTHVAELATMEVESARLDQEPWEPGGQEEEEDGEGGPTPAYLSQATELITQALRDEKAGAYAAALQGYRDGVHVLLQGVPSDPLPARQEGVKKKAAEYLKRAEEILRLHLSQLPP
Chain of UniProt Q8N5G0 (Q8N5G0 whole entry, looked up): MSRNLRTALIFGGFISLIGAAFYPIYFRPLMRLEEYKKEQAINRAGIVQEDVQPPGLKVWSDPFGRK

Target	log2 fold change [1]	log2 fold change (crizotinib)	log2 fold change [2]	log2 fold change [3]	log2 fold change (duvelisib)	log2 fold change (tozasertib)	log2 fold change [4]	log2 fold change (doramapimod)	log2 fold change (ispinesib)	log2 fold change (gandotinib)
TMBIM6 isoform 2 (UniProt P55061)	-0.066	-0.451 (active)	0.033	-0.049	0.046	-0.066	-0.03	-0.053	-0.407	–
TENT5C (UniProt Q5VWP2)	0.044	0.043	–	0.011	0.111	-0.05	0.174	0.061	0.055	0.142
SLC29A3 (UniProt Q9BZD2)	0.014	-0.559 (active)	-0.098	0.078	0.069	0.097	0.055	0.015	-1.02 (active)	–
TIPRL (UniProt O75663)	0.065	-0.167	0.143	-0.023	-0.016	-0.011	0.065	-0.034	-0.055	-0.159
SLC38A7 (UniProt Q9NVC3)	-0.018	-0.449	0.045	-0.009	–	0.052	–	0.035	-0.842 (active)	-0.412
SLK isoform 2 (UniProt Q9H2G2)	0.016	-0.068	0.07	0.014	0.072	-0.225	0.052	-0.118	0.021	0.102
SSB (UniProt P05455)	-0.159	0.022	-0.085	-0.05	-0.033	0.048	0.003	0.013	-0.02	-0.103
SNX15 (UniProt Q9NRS6)	0.064	0.002	–	0.153	-0.012	0.063	-0.043	0.136	-0.132	-0.061
SSB (UniProt E7ERC4)	–	–	–	–	0.399	–	0.337	–	–	-0.352
TCOF1 isoform 6 (UniProt Q13428)	-0.07	0.032	–	-0.025	–	-0.008	–	-0.068	-0.122	–
SPAG9 isoform 4 (UniProt O60271)	0.144	-0.061	–	0.123	–	0.142	–	0.042	-0.128	–
TDP1 (UniProt Q9NUW8)	–	–	–	0.145	–	–	–	–	–	–
SPIRE1 (UniProt Q08AE8)	–	-0.105	-0.324	0.087	–	-0.052	–	0.096	-0.073	0.344
SLC35F6 (UniProt Q8N357)	-0.247	–	0.021	0.076	-0.049	0.034	-0.219	–	-0.083	–
SLC46A1 (UniProt Q96NT5)	–	–	–	-0.047	–	0.035	–	–	–	-0.006
TMBIM1 (UniProt Q969X1)	-0.03	–	-0.043	0.274	0.042	-0.154	-0.026	–	0.303	-0.017
SLC8B1 (UniProt Q6J4K2)	–	-0.793 (active)	–	0.129	0.196	–	-0.073	0.046	-0.477 (active)	-0.053
TCOF1 isoform 3 (UniProt Q13428)	-0.103	–	0.542	–	–	0.073	–	–	-0.185	-0.166
SNRK (UniProt Q9NRH2)	0.008	-0.026	–	–	-0.162	–	-0.067	0.001	–	–
TK1 (UniProt K7ERV3)	0	–	0.021	0.182	0.046	0.012	-0.041	–	0.005	-0.029
SRCAP (UniProt Q6ZRS2)	-0.015	-0.276	–	-0.111	0.039	0.064	-0.035	0.051	0	-0.069
SPIN4 (UniProt Q56A73)	–	0.108	–	–	–	–	–	-0.213	–	–
SMIM20 isoform 2 (UniProt Q8N5G0)	-0.014	–	0.126	0.019	0.086	0.069	-0.068	–	0.089	0.068

Target	log2 fold change [1]	log2 fold change (crizotinib)	log2 fold change [2]	log2 fold change [3]	log2 fold change (duvelisib)	log2 fold change (tozasertib)	log2 fold change [4]	log2 fold change (doramapimod)	log2 fold change (ispinesib)	log2 fold change (gandotinib)
THAP9 (UniProt Q9H5L6)	–	-0.004	–	-0.105	0.168	–	-0.245	0.041	-0.21	–
TEX30 (UniProt Q5JUR7)	–	-0.206	0.073	0.044	0.031	0.045	0.067	0.059	-0.295	-0.292
TAOK2 (UniProt Q9UL54)	–	0.157	-0.108	–	–	-0.02	–	-0.036	0.035	-0.045
STK17B (UniProt O94768)	–	-0.227	–	–	–	–	–	-0.085	–	–
TBC1D2 (UniProt Q9BYX2)	–	–	0.064	–	–	–	–	–	–	-0.04
SYK (UniProt P43405)	–	–	-0.093	0.053	0.13	0.031	0.405	0.179	-0.216	–
SMPD4 isoform 2 (UniProt Q9NXE4)	–	-0.21	–	-0.061	0.069	-0.163	0.09	0.027	–	-0.263
SSBP4 (UniProt Q9BWG4)	-0.054	-0.034	–	–	0.255	-0.014	0.123	0.103	0.148	-0.121
SP2 (UniProt Q02086)	-0.14	0.083	–	–	-0.08	–	0.125	-0.06	–	–
TM7SF2 (UniProt O76062)	-0.044	–	–	0.028	-0.075	–	0.028	–	-0.451	–
TACC2 (UniProt O95359)	-0.045	–	–	-0.013	0.058	0.056	-0.005	–	0.145	-0.154
SLC9A6 isoform 3 (UniProt Q92581)	–	–	–	-0.018	-0.001	-0.126	-0.137	–	–	–
SREBF1 isoform 4 (UniProt P36956)	–	0.106	0.084	–	-0.083	–	0.089	0.098	–	–
SYNE2 isoform 2 (UniProt Q8WXH0)	0.209	-0.009	–	0.429	0.214	-0.053	0.06	0.046	-0.08	0.521 (active)
TBP (UniProt P20226)	–	0.048	-0.021	0.303	-0.135	0.072	-0.098	-0.023	-0.006	–
TIMM10B (UniProt Q9Y5J6)	0.107	–	0.129	0.031	0.308	-0.114	-0.161	–	0.077	0.087
SLC39A11 (UniProt Q8N1S5)	0.121	0.109	–	-0.066	-0.085	0.116	-0.126	0.009	0.085	0.271
TAF6L (UniProt Q9Y6J9)	-0.035	–	–	0.058	0.246	0.115	-0.121	–	-0.045	-0.08
TC2N (UniProt Q8N9U0)	–	–	–	–	0.256	-0.095	-0.072	–	-0.071	–
SLC39A1 (UniProt Q9NY26)	–	–	–	0.023	–	–	–	–	–	-0.137
SOX5 (UniProt P35711)	0.07	0.046	–	0.041	–	0.045	–	0.054	0.004	–
TM7SF3 (UniProt Q9NS93)	-0.01	-0.432 (active)	–	-0.216	0.007	-0.054	-0.003	0.052	-0.343 (active)	–
